Results: PubChem BioAssay (NCATS)
“And” between values parts separate entries of the source, which are not always exact repeats. Equal values may be shown once. Records with an inconclusive call do not appear. The source made the active and inactive calls. Calls come from the whole dose curve; as a rule, active = well fitted inhibition curve with a large enough effect; inconclusive = small, poorly fitted or top-dose-only effect; inactive = flat fitted curve, though single readings scatter.

Tests used:
GB4 = assay: qHTS profiling for inhibitors of Plasmodium falciparum proliferation (AID 504749);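 note: 0% = DMSO vehicle and full inhibition = artemisinin control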; conditions: P. falciparum in erythrocytes, SYBR Green DNA, 72 h; series mostly up to 28.7 µM
Outline: (§1)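 Readout was DNA-dye fluorescence from lysed cultures, ex 485/em 535 nm. Parasitized red cells had grown 72 h with compound; data scaled between 0.29 uM artemisinin and DMSO wells and corrected using vehicle-only plates.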

HB3 = assay: as above; conditions: P. falciparum in erythrocytes, SYBR Green DNA, 72 h; series mostly up to 28.7 µM
Outline: as §1

ICS = assay: as above; conditions: P. falciparum in erythrocytes, SYBR Green DNA, 72 h; series mostly up to 28.7 µM
Outline: as §1

JCK = assay: as above; conditions: P. falciparum in erythrocytes, SYBR Green DNA, 72 h; series mostly up to 28.7 µM
Outline: as §1

N140 = assay: as above; conditions: P. falciparum in erythrocytes, SYBR Green DNA, 72 h; series mostly up to 28.7 µM
Outline: as §1

P93_24 = assay: as above; conditions: P. falciparum in erythrocytes, SYBR Green DNA, 72 h; series mostly up to 28.7 µM
Outline: as §1

P94_40 = assay: as above; conditions: P. falciparum in erythrocytes, SYBR Green DNA, 72 h; series mostly up to 28.7 µM
Outline: as §1

PAD = assay: as above; conditions: P. falciparum in erythrocytes, SYBR Green DNA, 72 h; series mostly up to 28.7 µM
Outline: as §1

PC15 = assay: as above; conditions: P. falciparum in erythrocytes, SYBR Green DNA, 72 h; series mostly up to 28.7 µM
Outline: as §1

PC26 = assay: as above; conditions: P. falciparum in erythrocytes, SYBR Green DNA, 72 h; series mostly up to 28.7 µM
Outline: as §1

PC49 = assay: as above; conditions: P. falciparum in erythrocytes, SYBR Green DNA, 72 h; series mostly up to 28.7 µM
Outline: as §1

SC27B = assay: as above; conditions: P. falciparum in erythrocytes, SYBR Green DNA, 72 h; series mostly up to 28.7 µM
Outline: as §1

TAB109 = assay: as above; conditions: P. falciparum in erythrocytes, SYBR Green DNA, 72 h; series mostly up to 28.7 µM
Outline: as §1

TAB113 = assay: as above; conditions: P. falciparum in erythrocytes, SYBR Green DNA, 72 h; series mostly up to 28.7 µM
Outline: as §1

TAB165 = assay: as above; conditions: P. falciparum in erythrocytes, SYBR Green DNA, 72 h; series mostly up to 28.7 µM
Outline: as §1

W2 = assay: as above; conditions: P. falciparum in erythrocytes, SYBR Green DNA, 72 h; series mostly up to 28.7 µM
Outline: as §1

CRL-7250 = normal cell line; assay: Cytotoxic Profiling of Annotated Libraries Using Quantitative High-Throughput Screening (AID 1296008); conditions: Five cell lines viability, CellTiter-Glo ATP luminescence, 48-72 h; max response: active compounds read low; for max response: % is set by controls: 0 for no effect and ±100 for the full control effect
Outline: (§2)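 Cells exposed to compounds for 48 or 72 hr at 37 degrees Celsius. Viability read as ATP-coupled luminescence with CellTiter-Glo after 10 min at room temperature.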

HEK293 = assay: as above; conditions: Five cell lines viability, CellTiter-Glo ATP luminescence, 48-72 h; max response: active compounds read low
Outline: as §2

HaCat = assay: as above; conditions: Five cell lines viability, CellTiter-Glo ATP luminescence, 48-72 h; max response: active compounds read low
Outline: as §2

KB-3-1 = assay: as above; conditions: Five cell lines viability, CellTiter-Glo ATP luminescence, 48-72 h; max response: active compounds read low
Outline: as §2
Note: nearly all actives have a fitted effect of over 60% in size.

Cc1cc2c(cc1S(N)(=O)=O)S(=O)(=O)CCC2
inactive: Potency (GB4) | Potency (HB3) | Potency (ICS) | Potency (JCK) | Potency (N140) | Potency (P93_24) | Potency (P94_40) | Potency (PAD) | Potency (PC15) | Potency (PC26) | Potency (PC49) | Potency (SC27B) | Potency (TAB109) | Potency (TAB113) | Potency (TAB165) | Potency (W2) | max response (CRL-7250) -3.17% | outcome (HEK293) | outcome (HaCat) | max response (KB-3-1) -2.22%

CC12CCC(CC1)C(C)(C)O2
inactive: Potency (GB4) | Potency (HB3) | Potency (ICS) | Potency (JCK) | Potency (N140) | Potency (P93_24) | Potency (P94_40) | Potency (PAD) | Potency (PC15) | Potency (PC26) | Potency (PC49) | Potency (SC27B) | Potency (TAB109) | Potency (TAB113) | Potency (TAB165) | Potency (W2) | max response (CRL-7250) 3.08% | outcome (HEK293) | max response (HaCat) -2.38% | max response (KB-3-1) -7.48%

CCCCC(CC)COC(=O)c1ccccc1O (configuration not stated)
inactive: Potency (GB4) | Potency (HB3) | Potency (ICS) | Potency (JCK) | Potency (N140) | Potency (P93_24) | Potency (P94_40) | Potency (PAD) | Potency (PC15) | Potency (PC26) | Potency (PC49) | Potency (SC27B) | Potency (TAB109) | Potency (TAB113) | Potency (TAB165) | Potency (W2) | max response (CRL-7250) -6.25% | outcome (HEK293) | outcome (HaCat) | max response (KB-3-1) -6.97%

O=c1[nH]c(=O)c2[nH]c(=O)[nH]c2[nH]1
inactive: Potency (GB4) | Potency (HB3) | Potency (ICS) | Potency (JCK) | Potency (N140) | Potency (P93_24) | Potency (P94_40) | Potency (PAD) | Potency (PC15) | Potency (PC26) | Potency (PC49) | Potency (SC27B) | Potency (TAB109) | Potency (TAB165) | Potency (W2) | max response (CRL-7250) -3.74% | max response (HEK293) -1.57% | max response (HaCat) 1.96% | max response (KB-3-1) 23.1% and -16.9%

CC(C)(C)C(=O)NCCCC(=O)O
inactive: Potency (GB4) | Potency (HB3) | Potency (ICS) | Potency (JCK) | Potency (N140) | Potency (P93_24) | Potency (P94_40) | Potency (PAD) | Potency (PC15) | Potency (PC26) | Potency (PC49) | Potency (SC27B) | Potency (TAB109) | Potency (TAB113) | Potency (TAB165) | Potency (W2) | max response (CRL-7250) -4.98% | outcome (HEK293) | max response (HaCat) 4.53% | max response (KB-3-1) -0.595%

CCCCOC(=O)c1ccc(O)cc1
inactive: Potency (GB4) | Potency (HB3) | Potency (JCK) | Potency (N140) | Potency (P93_24) | Potency (P94_40) | Potency (PAD) | Potency (PC15) | Potency (PC26) | Potency (PC49) | Potency (SC27B) | Potency (TAB109) | Potency (TAB113) | Potency (TAB165) | max response (CRL-7250) 0.245% | outcome (HEK293) | outcome (HaCat) | max response (KB-3-1) 0.659%
